Laboratory results as given in PubChem BioAssay (NCATS).
Values joined by “and” are separate entries in the source; they are usually repeats but may differ in a detail not shown here. Identical values can stand only once. A number with no mark means an inactive call. Inconclusive results are not listed. Where a call stands in place of a potency, no number is given. Active and inactive are the calls of the source. Unless noted, calls follow the shape of the dose curve; as a rule, active = well fitted curve in the direction sought with a large enough effect; inconclusive = small, poorly fitted or top-dose-only effect, or another doubt; inactive = no such curve, though single readings can be large; an effect the other way counts as inactive or inconclusive.

Experiments:
[1] = Cell Viability - NIH 3T3 (AID 541); settings: NIH 3T3 cell viability, qHTS; activity change, negative = cytotoxicity: at 92.2 µM (top of the series); also: nearly all actives have a fitted effect of over 25% in size; also: potency is read from the fitted curve at half-maximal effect
Summary of the method: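 NIH 3T3 mouse embryo fibroblasts (1000 cells/well) were plated in complete medium and treated with compound for 40 hr at 37 °C. Viability was read as intracellular ATP by CellTiter-Glo luminescence; AC50 values came from Hill-equation fits of concentration-response data.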

[2] = Cell Viability - Mesenchymal (AID 546); settings: mesenchymal cells viability, qHTS; series mostly up to 91.7 µM;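 also: cells exposed to compound for 40 hours before reading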
Summary of the method: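 Normal human renal glomerulus-derived kidney mesenchymal cells, 1000 per well in complete medium, were treated with compounds for 40 hr at 37 °C. Viability was read as intracellular ATP by CellTiter-Glo luminescence; AC50 values came from Hill-equation fits of qHTS concentration-response data.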

[3] = Cellular Toxicity (caspase-3) NIH 3T3 (AID 666); settings: NIH 3T3 caspase-3 activation, apoptosis/toxicity; series mostly up to 92.2 µM;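 also: caspase signal read after 16 h compound exposure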
Summary of the method: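 Mouse NIH 3T3 fibroblasts (1000 cells/well) were treated with compound for 16 hr at 37°C in complete medium; caspase-3/7 activity was read by Caspase-Glo luminescence. Normalized to DMSO and 100 uM tamoxifen; AC50 from Hill fits.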

[4] = MultiTox-Fluor Cytotoxicity Assay - LYMP1-001 - Dead Cells (AID 946); settings: LYMP1-001 lymphoblastoid cells, dead-cell protease fluorescence; series mostly up to 92.2 µM
Summary of the method: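 AC50 from Hill fit of concentration-response; data normalized to DMSO (basal) and 15 uM tetraoctylammonium bromide (100%). LYMP1-001 lymphoblastoid cells, 2500/well, 16 hr compound at 37 C; dead-cell protease fluorescence, Ex/Em 485/520.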

[5] = MultiTox-Fluor Cytotoxicity Assay - LYMP1-002 - Live Cells (AID 955); settings: LYMP1-002 lymphoblastoid live-cell protease fluorescence viability; series mostly up to 46.1 µM
Summary of the method: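 Human lymphoblastoid LYMP1-002 cells, 2500/well in complete medium, rested 5 hr at 37 C, then exposed to compounds for 16 hr at 37 C. Live-cell protease cleavage of GF-AFC read by fluorescence (Ex/Em 405/510) after 60 min at room temperature; AC50 from Hill fits.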

[6] = Cell Viability - LYMP1-003 - Assay at 24 hr (AID 963); settings: LYMP1-003 lymphoblastoid cell viability; series mostly up to 92.2 µM
Summary of the method: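 Human lymphoblastoid LYMP1-003 cells (2500/well) were rested 5 hr at 37 C, then exposed to compounds in complete medium for 24 hr at 37 C. Cellular ATP was quantified by CellTiter-Glo luminescence, and AC50 values came from Hill fits of concentration-response data.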

[7] = Cell Viability - LYMP2-015 (AID 971); settings: LYMP2-015 lymphoblastoid cell viability; series mostly up to 92.2 µM; also: nearly all actives have a fitted effect of over 55% in size
Summary of the method: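 Human lymphoblastoid cells (2500/well) in complete medium were preincubated 5 hr at 37 C, then compound-treated 24 hr at 37 C. Intracellular ATP was read by CellTiter-Glo luminescence after 30 min at room temperature; AC50 came from Hill-equation concentration-response fits.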

[8] = Cell Viability - LYMP2-016 (AID 984); settings: LYMP2-016 lymphoblastoid cell viability, qHTS; series mostly up to 92.2 µM; also: nearly all actives have a fitted effect of over 55% in size
Summary of the method: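 Cells were seeded at 2500 per well and rested 5 hr before a 24 hr compound exposure at 37 C. Viability was then gauged as cellular ATP by luciferase luminescence, with AC50 values fitted to the Hill equation.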

[9] = Cell Viability - LYMP2-024 (AID 988); settings: LYMP2-024 lymphoblastoid cell viability; series mostly up to 92.2 µM; also: nearly all actives have a fitted effect of over 60% in size
Summary of the method: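 Human lymphoblastoid cells (2500/well) in complete medium were preincubated 5 hr at 37 C, then exposed to compounds for 24 hr at 37 C. Intracellular ATP was read by CellTiter-Glo luminescence; AC50 from Hill-equation fits of concentration-response data.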

[10] = Cell Viability - LYMP1-002 - Assay at 24 hr (AID 993); settings: LYMP1-002 lymphoblastoid cells viability; series mostly up to 92.2 µM
Summary of the method: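 Human lymphoblastoid LYMP1-002 cells, 2500/well in complete medium, were treated with compounds for 24 h at 37 C; intracellular ATP was read by CellTiter-Glo luminescence. AC50 values came from Hill-equation fits of qHTS concentration-response data.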

[11] = target: Vitamin D3 receptor (Homo sapiens) (UniProt P11473); test: qHTS assay for small molecule agonists of vitamin D receptor signaling (AID 588543; calls by dose curve); settings: HEK293T VDR-UAS-bla, beta-lactamase ratio, 16 h; series mostly up to 76.8 µM
Chain of Vitamin D3 receptor (Homo sapiens) (P11473 whole entry, looked up): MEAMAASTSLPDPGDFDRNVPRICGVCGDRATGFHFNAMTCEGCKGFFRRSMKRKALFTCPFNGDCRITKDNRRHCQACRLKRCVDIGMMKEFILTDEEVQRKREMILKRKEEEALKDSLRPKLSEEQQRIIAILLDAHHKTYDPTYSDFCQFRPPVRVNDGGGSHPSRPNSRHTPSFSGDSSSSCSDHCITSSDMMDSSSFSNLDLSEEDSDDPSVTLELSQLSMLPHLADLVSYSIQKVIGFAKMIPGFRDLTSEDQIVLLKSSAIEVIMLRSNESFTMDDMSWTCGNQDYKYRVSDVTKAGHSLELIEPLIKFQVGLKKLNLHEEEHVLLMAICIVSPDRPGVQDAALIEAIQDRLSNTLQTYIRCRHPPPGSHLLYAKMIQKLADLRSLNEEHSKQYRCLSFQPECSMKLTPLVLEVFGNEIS
Summary of the method: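 Reporter cells (HEK293T, VDR-UAS-bla) were seeded in medium with 2% charcoal-stripped serum and incubated 5 h, then compounds in concentration series were added for 16 h at 37 °C. Stimulation was scaled between DMSO basal and 50 nM 1α,25-dihydroxyvitamin D3.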

[12] = target: Peroxisome proliferator-activated receptor alpha (Homo sapiens) (UniProt Q07869); test: qHTS assay for small molecule agonists of the peroxisome proliferator-activated receptor alpha (PPARalpha) signaling pathway (AID 651778); settings: PathHunter PPARalpha complementation, chemiluminescence, 6 h; stronger effect = higher value
Chain of Peroxisome proliferator-activated receptor alpha (Homo sapiens) (Q07869 whole entry, looked up): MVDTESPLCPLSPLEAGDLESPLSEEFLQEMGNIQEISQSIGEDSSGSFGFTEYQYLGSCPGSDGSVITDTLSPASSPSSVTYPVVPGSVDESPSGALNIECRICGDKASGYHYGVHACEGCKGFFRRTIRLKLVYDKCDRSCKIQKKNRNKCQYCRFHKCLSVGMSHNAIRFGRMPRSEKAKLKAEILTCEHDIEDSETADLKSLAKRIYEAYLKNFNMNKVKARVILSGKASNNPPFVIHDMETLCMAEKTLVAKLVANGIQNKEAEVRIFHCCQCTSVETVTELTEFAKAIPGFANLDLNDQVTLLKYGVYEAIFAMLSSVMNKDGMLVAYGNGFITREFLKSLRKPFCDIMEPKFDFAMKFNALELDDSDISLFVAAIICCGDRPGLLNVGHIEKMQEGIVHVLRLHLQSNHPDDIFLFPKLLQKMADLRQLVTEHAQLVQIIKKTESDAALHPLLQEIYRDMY
Summary of the method: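 Cells plated at 2,000/well and held overnight at 37 C, 5% CO2, then compound added by pin tool for 6 hr; after PathHunter detection reagent and 60 min at room temperature, chemiluminescence from enzyme complementation was read.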

[13] = target: Nuclear receptor ROR-gamma (Homo sapiens) (UniProt P51449); test: qHTS assay for small molecule antagonists of the retinoid-related orphan receptor gamma (ROR-gamma) signaling pathway (AID 651802); settings: ROR-gamma antagonist cell reporter assay; series mostly up to 92.2 µM; also: nearly all actives have a fitted effect of over 60% in size
Chain of Nuclear receptor ROR-gamma (Homo sapiens) (P51449 whole entry, looked up): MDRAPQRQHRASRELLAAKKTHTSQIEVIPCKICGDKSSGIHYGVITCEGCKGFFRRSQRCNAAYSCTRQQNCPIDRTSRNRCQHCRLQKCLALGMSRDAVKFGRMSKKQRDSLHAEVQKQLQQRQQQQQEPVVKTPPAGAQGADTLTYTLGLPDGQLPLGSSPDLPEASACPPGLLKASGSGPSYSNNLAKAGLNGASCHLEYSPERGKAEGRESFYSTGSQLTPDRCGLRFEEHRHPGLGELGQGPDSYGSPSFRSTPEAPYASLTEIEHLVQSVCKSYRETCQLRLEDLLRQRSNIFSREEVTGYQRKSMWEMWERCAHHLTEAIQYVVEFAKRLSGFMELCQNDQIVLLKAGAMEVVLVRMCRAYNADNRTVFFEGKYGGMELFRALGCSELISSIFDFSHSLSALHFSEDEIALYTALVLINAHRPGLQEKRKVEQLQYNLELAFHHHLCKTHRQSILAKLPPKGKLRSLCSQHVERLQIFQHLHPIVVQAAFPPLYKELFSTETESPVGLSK
Summary of the method: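 CHO cells carrying TET-inducible ROR-gamma and an ROR response element–luciferase reporter were exposed to compound, then induced with doxycycline. After 16hr at 37C, luminescence was read; lower signal indicates antagonism.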

[14] = qHTS assay for small molecule agonists of the antioxidant response element (ARE) signaling pathway measured by Nrf2-dependant transcriptional activity - cell viability counter screen (AID 720653; active = well fitted curve in the direction sought with a large enough effect in the repeat runs; an effect the other way counts as inactive or inconclusive); settings: ARE-bla HepG2 viability, CellTiter-Glo ATP luminescence, 16 h; stronger effect = lower value
Summary of the method: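 ARE-bla HepG2 cells (2,000/well) rested 5 hrs at 37C/5% CO2, then exposed to compounds in DMSO for 16 hrs. Viability was read in the same wells as intracellular ATP by luminescence, 30 min at room temperature after reagent addition.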

[15] = qHTS assay for cell viability of the p53RE-bla HCT-116 cell line (AID 743292); settings: p53RE-bla HCT-116 viability, ATP luminescence, 16 h; series mostly up to 95 µM; also: nearly all actives have a fitted effect of over 55% in size
Summary of the method: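 Readout: CellTiter-Glo luminescence after 30 min RT. Treatment: compounds in DMSO, 16 h, 37 C. Cells: CellSensor p53RE-bla HCT-116, 4,000/well, preincubated 5 h.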

[16] = target: Nuclear receptor subfamily 1 group I member 2 (Rattus norvegicus) (UniProt Q9R1A7); test: qHTS assay for small molecule activators of the rat pregnane X receptor (rPXR) signaling pathway (AID 651751; call rule not given here); settings: rPXR reporter cells, luciferase (One-Glo), 24 h
Chain of Nuclear receptor subfamily 1 group I member 2 (Rattus norvegicus) (Q9R1A7 whole entry, looked up): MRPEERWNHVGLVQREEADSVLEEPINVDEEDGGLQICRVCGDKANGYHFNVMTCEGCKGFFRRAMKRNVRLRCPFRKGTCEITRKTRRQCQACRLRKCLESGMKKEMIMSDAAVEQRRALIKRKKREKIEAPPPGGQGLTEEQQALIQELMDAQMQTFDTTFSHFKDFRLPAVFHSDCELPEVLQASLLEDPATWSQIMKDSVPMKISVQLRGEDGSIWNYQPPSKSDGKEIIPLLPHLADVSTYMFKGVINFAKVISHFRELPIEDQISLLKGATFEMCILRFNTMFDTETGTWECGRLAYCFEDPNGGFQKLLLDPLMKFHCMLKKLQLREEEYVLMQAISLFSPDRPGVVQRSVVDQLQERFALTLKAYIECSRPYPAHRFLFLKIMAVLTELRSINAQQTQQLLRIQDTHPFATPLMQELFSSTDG

[17] = Cell Viability - Jurkat (AID 426;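 active = dose-dependent loss of cell ATP signal giving a full or clear fitted curve, ranked by lower potency value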; also: potency is read from the fitted curve at half-maximal effect); settings: qHTS
Summary of the method: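 Jurkat (clone E6-1, human T-cell leukemia) cells, 5000/well in complete medium, were exposed to compound for 40 hr at 37 °C. Viability was read as intracellular ATP by CellTiter-Glo luminescence; AC50 came from Hill fits of concentration-response data.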

[18] = Cellular Toxicity (caspase-3) MRC-5 (AID 659); settings: MRC-5 cells, luminescence, normalized: DMSO 0%, 10 µM staurosporine 100%; series mostly up to 91.7 µM
Summary of the method: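 Luminescence from caspase-cleaved aminoluciferin substrate (Caspase-Glo 3/7, 1 hr RT) reports caspase 3/7 activity in MRC-5 lung fibroblasts after 16 hr compound exposure. Normalized to DMSO basal and 10 uM staurosporine as 100%; AC50 from Hill fits.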

[19] = qHTS assay for small molecule disruptors of the mitochondrial membrane potential - 5 hr assay (AID 651755; calls by dose curve; also: nearly all actives have a fitted effect of over 40% in size; also: potency is read from the fitted curve at half-maximal effect); settings: JC-1-type ratio dye; series mostly up to 92.2 µM
Summary of the method: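 HepG2 cells, attached overnight at 37C, were exposed to compound or DMSO for 5 hr at 37C, 5% CO2. Mito-MPS dye was then added for 30 min, and fluorescence read at 490/535 nm (monomers) and 540/590 nm (aggregates).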

[20] = qHTS assay for small molecule antagonists of the retinoid-related orphan receptor gamma (ROR-gamma) signaling pathway - cell viability counter screen (AID 720652; active = well fitted curve in the direction sought with a large enough effect in the repeat runs; an effect the other way counts as inactive or inconclusive;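 also: compound exposure lasted 16 hr before ATP read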); settings: RORgamma reporter cell line viability counter screen; series mostly up to 92.2 µM
Summary of the method: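 Counter screen in CHO cells carrying TET-inducible ROR-gamma and an ROR response element-luciferase reporter; cells plated 5 hr, compound pinned, doxycycline added, then 16 hr at 37 C. Viability read as intracellular ATP by CellTiter-Glo luminescence.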

| SMILES | Potency [1] | Potency [2] | Potency [3] | outcome [4] | outcome [5] | outcome [6] | Potency [7] | Potency [8] | Potency [9] | Potency [10] | outcome [11] | max response [12] | Potency [13] | max response [14] | Potency [15] | max response [16] | Potency [17] | outcome [18] | Potency [19] | Potency [20] |
| --- | --- | --- | --- | --- | --- | --- | --- | --- | --- | --- | --- | --- | --- | --- | --- | --- | --- | --- | --- | --- |
| CC(C)[N+](=O)[O-] | inactive | inactive | inactive | inactive | inactive | inactive | inactive | inactive | inactive | inactive | inactive | -6.42% | inactive | 1.53% | inactive | 1.27% |  |  |  |  |
| ClC(Cl)(Cl)C(Cl)(Cl)Cl | inactive | inactive |  | inactive |  | inactive | inactive | inactive | inactive |  | inactive | -2.99% | inactive | -0.289% | inactive | 6.05% | > 92 µM | inactive | inactive | inactive |
| Nc1ccc(Cc2ccc(N)cc2)cc1 | inactive | inactive |  | inactive | inactive | inactive | inactive | inactive | inactive | inactive | inactive | -4.91% and -1.61% | inactive |  | inactive | 4.75% and 4.67% | > 92 µM | inactive | inactive | inactive |
| CC1CC(=O)O1 (stereo not drawn) | inactive | inactive |  | inactive |  |  |  | inactive |  | inactive | inactive | -0.51% | inactive | -3.76% | inactive | 0.366% | > 92 µM | inactive | inactive | inactive |
| c1ccc(OCC2CO2)cc1 (stereo not drawn) |  | inactive |  | inactive | inactive | inactive | inactive |  | inactive | inactive | inactive | -5.02% | inactive | 0.104% | inactive | -1.75% | > 92 µM | inactive | inactive | inactive |
| O=[N+]([O-])c1cccc2c([N+](=O)[O-])cccc12 | inactive | inactive | inactive | inactive | inactive | inactive | inactive | inactive | inactive |  |  |  | inactive | 5.81% | inactive | -2.66% | > 92 µM |  | inactive | inactive |
| Nc1ccc(-c2ccc(N)c(Cl)c2)cc1Cl | 15.8 µM (active) |  | inactive | inactive | inactive | inactive | inactive | inactive |  | inactive | inactive | -4.73% and -2.04% |  | -14% and -8.08% | inactive |  | 19 µM (active) |  | 37.6 µM (active) |  |
